The record followed here is PubChem BioAssay (Tox21).

“And” between values parts separate entries of the source, which are not always exact repeats. Equal entries are not always repeated. Values without a mark were called inactive. A call without a number means that no potency is given here. The source made the active and inactive calls. Calls come from the whole dose curve; as a rule, active = well fitted curve in the direction sought with a large enough effect in the repeat runs; inconclusive = weak or mixed curves; inactive = flat fitted curve, though single readings scatter.
Tags give direction and shape of the fitted curve or compound fluorescence and quenching.

The nature of one experiment: qHTS assay to test for compound auto fluorescence at 535 nm (green) in HEK293 cell free culture (AID 720682). The settings on record: cell-free medium, green autofluorescence 485/535 nm; series mostly up to 91.3 µM; activity change: at the top concentration. The procedure, abridged: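 Each library compound, or DMSO control, is added by pintool to medium alone, comprising DMEM and 10% FBS. Emission at 535 nm following 485 nm excitation is quantified against fluorescein.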
(In general: In qHTS, concentration-response curves come from the screen itself.)
As for `O=C1NC(=O)C(c2ccccc2)(c2ccccc2)N1`, the Potency entry is “inactive”.

Take `O=c1[nH]cnc2c1ncn2[C@H]1CC[C@@H](CO)O1`: the Potency result was “inactive”.

Consider `C=C(C)C(=O)OCC(C)O` (stereo not drawn), for which the Potency entry is “inactive”.

Turning to `O=C(Nc1ncc([N+](=O)[O-])s1)c1cccs1`, the “activity change” value was -0.0541% [at 46 µM, active compounds read high].

As for `C1=CC2C3C=CC(C3)C2C1` (stereo not drawn), the “activity change” value is -0.143%.

Turning to `CN1CCC[C@H]1c1cccnc1`, the Potency result is “inactive”.

Consider `C1CCC(C(CC2CCCCN2)C2CCCCC2)CC1` (stereo not drawn), for which the “activity change” value was 0.166% [at 46 µM, active compounds read high].

Consider `O=S1(=O)OC(c2ccc(O)cc2)(c2ccc(O)cc2)c2ccccc21`, for which the Potency result was “inactive”.

Regarding `CC/C(=C(\c1ccccc1)c1ccc(OCCN(C)C)cc1)c1ccccc1`, the Potency result was “inactive”.

As to `CCCCCCc1ccc(O)cc1O`, the Potency result is “inactive”.

With `C=C1CC[C@H](O)C/C1=C\C=C1/CCC[C@]2(C)[C@@H]([C@H](C)CCCC(C)C)CC[C@@H]12`, the Potency result is “inactive”.

Consider `F[B-](F)(F)F`, for which the Potency entry was “inactive”.

In the case of `CCN(CC)C(=O)c1cccc(C)c1`, the Potency entry is “inactive”.

Regarding `COc1ccc(CN(CCN(C)C)c2ccccn2)cc1`, the Potency result was “inactive”.

As for `CCN(Cc1c(F)cccc1Cl)c1c([N+](=O)[O-])cc(C(F)(F)F)cc1[N+](=O)[O-]`, the “activity change” value is -0.0278%.

The nature of another experiment: qHTS assay to test for compound auto fluorescence at 590 nm (red) in HEK293 cell free culture (AID 720683). Note: potency is the fitted concentration of half-maximal effect. The settings on record: cell-free medium autofluorescence, Ex540/Em590 red; series mostly up to 91.3 µM; fluorescence, % of fluorescent control: at the top concentration. The procedure, abridged: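 Tox21 10K library compounds were pinned into cell-free DMEM with 10% FBS and fluorescence was read at excitation 540 nm. Activity is expressed as Rose Bengal sodium equivalency.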
For `O=C1NC(=O)C(c2ccccc2)(c2ccccc2)N1`, the Potency entry is “inactive”.

Turning to `O=c1[nH]cnc2c1ncn2[C@H]1CC[C@@H](CO)O1`, the Potency entry is “inactive”.

For `C=C(C)C(=O)OCC(C)O` (stereo not drawn), the Potency result is “inactive”.

As for `CC(C)c1c(C(=O)Nc2ccccc2)c(-c2ccccc2)c(-c2ccc(F)cc2)n1CC[C@@H](O)C[C@@H](O)CC(=O)O`, the Potency result was “inactive”.

For `O=C(Nc1ncc([N+](=O)[O-])s1)c1cccs1`, the “fluorescence, % of fluorescent control” value is -0.774% [at 46 µM].

`CN1[C@@H]2CC(OC(=O)[C@H](CO)c3ccccc3)C[C@H]1[C@@H]1O[C@@H]12` (stereo partly drawn): the Potency entry is “inactive”.

As for `C/C=C/C=C/C(=O)O`, the Potency entry was “inactive”.

Turning to `C1=CC2C3C=CC(C3)C2C1` (stereo not drawn), the “fluorescence, % of fluorescent control” value was 0.563%.

As for `CCCC[P+](CCCC)(CCCC)CCCC`, the Potency result is “inactive”.

In the case of `CN1CCC[C@H]1c1cccnc1`, the Potency entry was “inactive”.

As to `C1CCC(C(CC2CCCCN2)C2CCCCC2)CC1` (stereo not drawn), the “fluorescence, % of fluorescent control” value was 0.114% [at 46 µM].

In the case of `O=S1(=O)OC(c2ccc(O)cc2)(c2ccc(O)cc2)c2ccccc21`, the Potency entry is “inactive”.

Turning to `Cc1ccc(S(=O)(=O)O)cc1`, the Potency entry was “inactive”.

With `CC/C(=C(\c1ccccc1)c1ccc(OCCN(C)C)cc1)c1ccccc1`, the Potency result is “inactive”.

Consider `CCCCCCc1ccc(O)cc1O`, for which the Potency result was “inactive”.

`O=C1NS(=O)(=O)c2ccccc21`: the Potency result was “inactive”.

`COc1ccc2cc(S(=O)(=O)N[C@H](CC(=O)N[C@H](Cc3ccc(CN4[C@H](C)CCC[C@@H]4C)cc3)C(=O)N(C)C(C)C)c3ccc4c(c3)OCO4)ccc2c1`: the “fluorescence, % of fluorescent control” value is 0.0022%.

In the case of `C=C1CC[C@H](O)C/C1=C\C=C1/CCC[C@]2(C)[C@@H]([C@H](C)CCCC(C)C)CC[C@@H]12`, the Potency entry was “inactive”.

Regarding `F[B-](F)(F)F`, the Potency entry is “inactive”.

On to `CC(=O)CC(c1ccccc1)c1c(O)c2ccccc2oc1=O` (stereo not drawn), for which the Potency result is “inactive”.

Consider `O=CC(=O)c1ccccc1`, for which the “fluorescence, % of fluorescent control” value is 0.0519%.

As to `CN[C@H]1CC[C@@H](c2ccc(Cl)c(Cl)c2)c2ccccc21`, the “fluorescence, % of fluorescent control” value was -0.003% [at 46 µM].

On to `CCN(CC)C(=O)c1cccc(C)c1`, for which the Potency entry was “inactive”.

Turning to `CCCCC(CC)C(=O)O` (stereo not drawn), the Potency result is “inactive”.

In the case of `CC(C)NCC(O)c1ccc(O)c(O)c1` (stereo not drawn), the Potency entry is “inactive”.

Consider `O=C1OC2(c3ccccc31)c1cc(Br)c(O)c(Br)c1Oc1c2cc(Br)c(O)c1Br`, for which the Potency is 4.47 µM [fluorescent] (active) and 3.55 µM [fluorescent] (active).

As to `CC(=O)CCC(=O)O`, the Potency result is “inactive”.

For the molecule `COc1ccc(CN(CCN(C)C)c2ccccn2)cc1`, the Potency entry was “inactive”.

Consider `CCN(Cc1c(F)cccc1Cl)c1c([N+](=O)[O-])cc(C(F)(F)F)cc1[N+](=O)[O-]`, for which the “fluorescence, % of fluorescent control” value is -0.061%.

A short description of another experiment: qHTS assay to test for compound auto fluorescence at 590 nm (red) in HepG2 cell free culture (AID 720684). Note: potency is the fitted concentration of half-maximal effect. The settings on record: cell-free medium autofluorescence, red 540/590 nm; series mostly up to 91.3 µM; fluorescence, % of Rose Bengal: at the top concentration. The method, boiled down: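 Readout: intrinsic compound fluorescence at 590 nm emission after 540 nm excitation, scaled to Rose Bengal sodium. Matrix was cell-free MEM with 10% FBS; DMSO vehicle wells served as control.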
In the case of `O=C1NC(=O)C(c2ccccc2)(c2ccccc2)N1`, the Potency result was “inactive”.

For `O=c1[nH]cnc2c1ncn2[C@H]1CC[C@@H](CO)O1`, the Potency entry is “inactive”.

As for `C=C(C)C(=O)OCC(C)O` (stereo not drawn), the Potency entry is “inactive”.

Take `CC(C)c1c(C(=O)Nc2ccccc2)c(-c2ccccc2)c(-c2ccc(F)cc2)n1CC[C@@H](O)C[C@@H](O)CC(=O)O`: the Potency result was “inactive”.

As to `O=C(Nc1ncc([N+](=O)[O-])s1)c1cccs1`, the “fluorescence, % of Rose Bengal” value was 0.0702% [at 46 µM].

Regarding `CN1[C@@H]2CC(OC(=O)[C@H](CO)c3ccccc3)C[C@H]1[C@@H]1O[C@@H]12` (stereo partly drawn), the Potency result is “inactive”.

Turning to `C/C=C/C=C/C(=O)O`, the Potency result is “inactive”.

On to `C1=CC2C3C=CC(C3)C2C1` (stereo not drawn), for which the “fluorescence, % of Rose Bengal” value was -0.322%.

For `CCCC[P+](CCCC)(CCCC)CCCC`, the Potency entry was “inactive”.

For the molecule `CN1CCC[C@H]1c1cccnc1`, the Potency entry is “inactive”.

Take `C1CCC(C(CC2CCCCN2)C2CCCCC2)CC1` (stereo not drawn): the “fluorescence, % of Rose Bengal” value was -0.141% [at 46 µM].

Consider `O=S1(=O)OC(c2ccc(O)cc2)(c2ccc(O)cc2)c2ccccc21`, for which the Potency result is “inactive”.

As to `Cc1ccc(S(=O)(=O)O)cc1`, the Potency result is “inactive”.

In the case of `CC/C(=C(\c1ccccc1)c1ccc(OCCN(C)C)cc1)c1ccccc1`, the Potency entry is “inactive”.

On to `CCCCCCc1ccc(O)cc1O`, for which the Potency entry was “inactive”.

In the case of `O=C1NS(=O)(=O)c2ccccc21`, the Potency result was “inactive”.

`COc1ccc2cc(S(=O)(=O)N[C@H](CC(=O)N[C@H](Cc3ccc(CN4[C@H](C)CCC[C@@H]4C)cc3)C(=O)N(C)C(C)C)c3ccc4c(c3)OCO4)ccc2c1`: the “fluorescence, % of Rose Bengal” value was -0.0008%.

As to `C=C1CC[C@H](O)C/C1=C\C=C1/CCC[C@]2(C)[C@@H]([C@H](C)CCCC(C)C)CC[C@@H]12`, the Potency entry is “inactive”.

On to `F[B-](F)(F)F`, for which the Potency entry is “inactive”.

On to `CC(=O)CC(c1ccccc1)c1c(O)c2ccccc2oc1=O` (stereo not drawn), for which the Potency result was “inactive”.

In the case of `O=CC(=O)c1ccccc1`, the “fluorescence, % of Rose Bengal” value is 0.0133%.

In the case of `CN[C@H]1CC[C@@H](c2ccc(Cl)c(Cl)c2)c2ccccc21`, the “fluorescence, % of Rose Bengal” value was -0.306% [at 46 µM].

`CCN(CC)C(=O)c1cccc(C)c1`: the Potency entry was “inactive”.

Regarding `CCCCC(CC)C(=O)O` (stereo not drawn), the Potency entry is “inactive”.

Take `CC(C)NCC(O)c1ccc(O)c(O)c1` (stereo not drawn): the Potency result is “inactive”.

On to `O=C1OC2(c3ccccc31)c1cc(Br)c(O)c(Br)c1Oc1c2cc(Br)c(O)c1Br`, for which the Potency was 3.16 µM [fluorescent] (active) and 2.82 µM [fluorescent] (active) and 2.51 µM [fluorescent] (active).

Take `CC(=O)CCC(=O)O`: the Potency entry is “inactive”.

Consider `COc1ccc(CN(CCN(C)C)c2ccccn2)cc1`, for which the Potency entry is “inactive”.

Consider `CCN(Cc1c(F)cccc1Cl)c1c([N+](=O)[O-])cc(C(F)(F)F)cc1[N+](=O)[O-]`, for which the “fluorescence, % of Rose Bengal” value is 0.0284%.
